Pf Dd2 growth: qHTS Primary assay for Inhibitors of Plasmodium falciparum Dd2 growth in vitro | P. falciparum Dd2 growth, SYBR Green, 72 h | AID 1347417, 2020 | 4.3% of 120,000 active | Potency, µM (titrated, usually from 28.9 µM), for the others: at the top dose activity, negative = inhibition, most hits filed as inhibitors; active means well fitted inhibition curve with a large enough effect;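 further: plate controls were DMSO vehicle for no effect and reference drug for full effect; nearly all actives have a fitted effect of over 65% in size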
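Infected erythrocytes (Dd2, 0.3% parasitemia, 2.5% hematocrit final) are added to compound in RPMI-1640/Albumax II medium, grown 72 h at 37C in low oxygen, then lysed with saponin/Triton-X containing SYBR Green and read by fluorescence.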
Numbers without * were called inactive; i = inactive; [ ] = another dose, or the depositor's remark. This excerpt belongs to a sample that is enriched for hits. Potency means the concentration at half of the fitted maximal effect.

SMILES	Pf Dd2 growth
CC(C)(O)C#Cc1ccc(CN2CC[C@@H](c3ccc(F)cc3)[C@H](O)C2)s1	i
Brc1ccc(-c2ccc(CNCCSc3nnnn3-c3ccccc3)o2)cc1	-15%
Cc1ccc(CN2CCC[C@H]2C(=O)N2CCCCCCNC(=O)CC2)o1	i
COc1cccc(C(=O)NCC2CCCN(C/C(C)=C/c3ccccc3)C2)c1OC (configuration not stated)	-11%
COc1ccc2c(c1)C=C(CN1CCC(CO)(Cc3ccccc3Cl)CC1)CO2	8.9µM*
COc1cc(OC)c(N(C)C(=O)c2cc3c(s2)-c2ccccc2OC3)cc1Cl	8.9µM*
CCc1ccc(CNC(=O)c2ccc(CSc3nc4ccncc4n3Cc3ccccc3)cc2)cc1	10µM*
COc1cc(C(=O)N2CCN(CCc3ccncc3)CC2)cc(OC)c1OC	14%
O=C(NC1CCN(c2cc(-c3ccc(F)cc3)[nH]n2)C1)c1cccc(F)c1 (configuration not stated)	i
CN(Cc1ccc(F)cc1)Cc1ccc(-c2ccccc2)cc1	-11%[44.1 µM]
Cc1noc2c(NC3CCC(O)CC3)cc(-c3ccc(Cl)cc3)nc12 (configuration not stated)	i
Cc1ccc(NC(=O)Cn2cccc2-c2nc(-c3ccccc3)no2)c(Cl)c1	5%
Cc1nc(N2CCCC2)c2c(C(=O)N3CCN(c4cc(Cl)ccc4C)CC3)c(C)oc2n1	13µM*
Cc1ccc(CN2CCCOCCNC(=O)[C@@H]3CCCC[C@@H]32)s1	5µM*
CC(=O)NCCC(=O)N1Cc2ccccc2CC2(CCN(CC3CCNC3)CC2)C1 (configuration not stated)	3%
Cc1ccccc1OCc1ccc(-c2nc(C#N)c(N3CCN(c4ccccc4)CC3)o2)o1	11µM*
CCC(C)NC(=O)Cc1csc2nc(C)c(-c3cc(C)n(-c4ccc(C)cc4C)n3)c(=O)n12 (configuration not stated)	-14%
CS(=O)(=O)c1ccc2c(c1)nc1n2[C@@H](CNC2CCCCC2)COC1	-14%[44.1 µM]
CC(=O)N1CCN(c2nc3c(s2)CC(C(=O)NC2CCCCC2)CC3)CC1 (configuration not stated)	i
CC(=O)N1CC2(Cc3ccccc31)CN(C(=O)c1ccc(Cl)cc1)C2	-19%
Cc1cccc(-c2nc(CCNC(=O)Cc3ccc(F)cc3)cs2)c1	i
O=[S+]1([O-])NCC2(CCN(Cc3cccc4ccccc34)C2)Nc2ccccc21 (configuration not stated)	13µM*
COc1ccc(S(=O)(=O)N2CCC3(CC2)CC(N(C)Cc2ccccc2)CCO3)cc1 (configuration not stated)	11µM*
C[C@@]1(O)CCN(Cc2ccc(Br)o2)C[C@H]1N1CCCC1	-22%[5.79 µM]
O=C(NCCCc1nnc2ccccn12)C1CC(=O)N(c2n[nH]c3ccccc23)C1 (configuration not stated)	-19%
SMILES	Pf Dd2 growth
COc1cccc(CN2CC3(C2)NC(=O)c2ccccc2O3)c1	-4%[44.1 µM]
Cc1ccccc1CN1Cc2nc(-c3ccccc3)ccc2OCC1=O	-7%[44.1 µM]
CCOC(=O)c1c(NC(=O)CSc2cn(CCNC(=O)c3ccc(OC)cc3)c3ccccc23)sc2c1CCC2	13µM*
Cc1ncccc1C(=O)N1CC(Oc2ccccc2-c2nc(-c3ccccc3)no2)C1	11µM*
COc1cc(C2c3c(-c4cc(C)ccc4O)n[nH]c3C(=O)N2CCCO)ccc1OCCC(C)C (configuration not stated)	3.2µM*
CC(=O)N1CCc2nn(CC(=O)Nc3cccc(Br)c3)c(=O)cc2C1	-19%
Cc1sc2cc(C(=O)NCCN3CCOCC3)[nH]c2c1CN1CCCCC1	i
COc1ccccc1N1CCN(C(=O)CSc2nc(-c3ccc(C(C)C)cc3)no2)CC1	0.35µM*
O=C(Nc1ccc([C@@H](O)[C@H]2COCC(=O)N2Cc2ccccn2)cc1)C1CCCC1	1%[44.1 µM]
CCCc1cnc2c(c1SCC(=O)Nc1ccccc1OCC)c(=O)n(C)c(=O)n2C	2%
COc1ccc(C(CC(=O)N2CCCC2)c2c[nH]c3ccccc23)cc1 (configuration not stated)	-7%
CC(=O)N1CCc2c(sc3c2c(=O)n(Cc2ccccc2)c(=O)n3Cc2ccc(Cl)cc2)C1	-22%
Cc1ccc(-c2ncc(NC(=O)c3ccccc3F)cn2)cc1	i
CC(C)C(=O)NCC1CN(Cc2ccccc2)C(=O)c2c(ccnc2-c2ccc(OCC(=O)O)cc2)O1 (configuration not stated)	1.1µM*
Cn1cnc(S(=O)(=O)N2CC[C@@H]3C(=O)NCCCCCCN(Cc4ccncc4)[C@@H]3C2)c1	15%
Cc1nn(C)c(C)c1CCCN(C)C(=O)C1N(C(C)C)C(=O)C12CCCC2 (configuration not stated)	-6%
CCOc1cccc(CNC(=O)CC2CCOCC2)c1	15%
Cc1ccc(CCNc2ncnc3onc(-c4ccc(Cl)cc4)c23)cc1	i
CC(=O)N1CCc2c(sc3c2c(=O)n(-c2ccccc2)c(=O)n3CC(=O)c2ccccc2)C1	0%
Cc1cc(CN2CCOc3c(O)cc(-c4ccccc4C)cc3C2)on1	-27%
COc1ccc(CNC(=O)C(=O)NCC(c2ccc3c(c2)OCO3)N2CCOCC2)cc1 (configuration not stated)	-5%
Cc1nc2c(-c3ccc(F)cc3)c(C)nn2c(C)c1CCC(=O)NCc1ccc(F)cc1	41%
COc1ccccc1N1CCN(C(=O)CCS(=O)(=O)c2cc(Br)cc3c2N(C(C)=O)CC3)CC1	i
O=C(c1ccsc1)N1CCCC(c2nc(C3CCOCC3)no2)C1 (configuration not stated)	61%
CCCNC(=O)C[C@@H]1CCN(C(=O)c2ccnc(Cl)c2)C[C@@H]1CC	10%[44.1 µM]
SMILES	Pf Dd2 growth
COc1ccc(C2Cn3nnc(-c4nc(-c5ccc(F)c(F)c5)no4)c3CO2)cc1 (configuration not stated)	i
COc1ccc(C(=O)N2C[C@@H]3OCC(=O)N(Cc4ccccc4)[C@@H]3C2)cc1	13%[44.1 µM]
COc1ccc(-c2noc([C@@H]3CCCN3C(=O)c3ccncc3)n2)cc1OC	80%
COc1cccc(-c2nnnn2[C@H]2CO[C@H]3[C@@H]2OC[C@@H]3NC(=O)CC2(CC(=O)O)CCCC2)c1	39%
CC(=O)N1CCN(C(=O)C[C@@H]2C[C@@H](C(C)C)[C@H](CNC(=O)Nc3cccc(F)c3)C=C2C)CC1	i
COc1ccc(N2C(=O)CSC23C(=O)N(C)c2ccccc23)cc1Cl (configuration not stated)	19%
CCCCN1C(=O)c2[nH]nc(-c3ccccc3O)c2C1c1cc(Br)c(O)c(OC)c1 (configuration not stated)	-24%

High-throughput results from PubChem BioAssay.
